target: Homeobox protein Hox-A13 (Mus musculus) (UniProt Q62424); experiment: disruptors of Hoxa13 oligonucleotide interaction – biochemical, fluorescence polarization, labeled oligonucleotide, primary screen (AID 1185); details: Hoxa13:DNA binding, 15 min, higher = more signal, called active from +8 up or from −8 down
Sequence (Q62424 whole entry, looked up): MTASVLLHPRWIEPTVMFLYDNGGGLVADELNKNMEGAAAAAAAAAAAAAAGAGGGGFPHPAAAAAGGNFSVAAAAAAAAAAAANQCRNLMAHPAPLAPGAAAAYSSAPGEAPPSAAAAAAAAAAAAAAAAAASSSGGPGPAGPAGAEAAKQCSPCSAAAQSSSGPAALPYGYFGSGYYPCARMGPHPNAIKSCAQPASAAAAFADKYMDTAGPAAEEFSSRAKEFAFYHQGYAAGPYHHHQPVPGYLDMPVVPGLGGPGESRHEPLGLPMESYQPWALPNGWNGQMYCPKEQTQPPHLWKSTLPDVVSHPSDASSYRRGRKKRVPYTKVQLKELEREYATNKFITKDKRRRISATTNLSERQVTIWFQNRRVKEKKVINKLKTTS

z-score, inactive:
CCCCC(=C=CC[C@@H](O)c1ccccc1OCCO)C[C@@H](O)c1ccccn1 -5.1
[N-]=[N+]=Nc1ccccc1C[C@]1(C(=O)N2CCCCC2)N=C(c2ccc(OCCCO)cc2)O[C@H]1c1ccccc1 -5.43
C=C1C(=O)C=C2CN(C(=O)c3ccccc3)[C@@](Cc3ccc(F)cc3)(C(=O)OC)[C@@H]12 -4.76
COC(=O)C(CC#Cc1ccc2c(c1)[C@]1(C(=O)N2)[C@H](c2ccc(OCCO)cc2)N2[C@H](c3ccccc3)[C@H](c3ccccc3)OC(=O)[C@H]2[C@@H]1C(N)=O)C(=O)OC -1.34
C=CCNC(=O)[C@H]1[C@@H]2C(=O)O[C@@H](c3ccccc3)[C@@H](c3ccccc3)N2[C@@H](c2ccc(O)cc2)[C@]12C(=O)N(C(=O)OCCOC)c1ccc(C#Cc3ccc(OC)cc3)cc12 -1.16
C=C(C)C1CN([C@H](CO)c2ccccc2)C(=O)/C1=C\c1ccccc1 (stereo not given in full) -1.05
COC(=O)C(CC#Cc1ccc2c(c1)[C@]1(C(=O)N2)[C@H](C(N)=O)[C@H]2C(=O)O[C@H](c3ccccc3)[C@H](c3ccccc3)N2[C@@H]1c1ccccc1OCCO)C(=O)OC -1.12
C=CC[C@H](OC(=O)Nc1ccc(SC)cc1)c1ccc(O)c(F)c1 -0.845
CN1C2C=C(c3ccc(CO)cc3)C(C3C(=O)N(C(N)=O)C(=O)C32)C1C1CC1 (stereo not given) -6.63
CCCCN1CC=CC23O[C@@H]4/C=C\CCCOC(=O)C4[C@H]2C(=O)N(CCCCCCO)[C@@H]3C1=O (stereo not given in full) -4.71
CN(C)C(=O)[C@]1(CCS(=O)(=O)c2ccccc2)N=C(c2ccc(OCCCO)cc2)O[C@@H]1c1ccccc1CN=[N+]=[N-] -4.39
CC(C)(C)OC(=O)CC[C@@]1(C(=O)N2CCOCC2)N=C(c2ccc(OCCCO)cc2)O[C@@H]1c1ccccc1CN=[N+]=[N-] -4.94
COc1ccc(CCNC(=O)[C@@H]2c3ccccc3C(=O)N(C(C)C)[C@H]2c2ccc(CO)cc2)cc1 -2.13
COC(=O)C(CC#Cc1ccc2c(c1)[C@]1(C(=O)N2)[C@H](C(=O)N2CCCCCCC2)[C@H]2C(=O)O[C@H](c3ccccc3)[C@H](c3ccccc3)N2[C@@H]1c1ccc(OCCO)cc1)C(=O)OC -6.85
O=C1N(Cc2ccccc2)Cc2ccccc2C[C@@]12COC(c1ccc(OCCCO)cc1)=N2 -4.67
COc1cccc(C)c1NC(=O)O[C@H]1[C@H](OC(=O)Nc2ccccc2)[C@@H](OC(=O)Nc2ccccc2)[C@@H](OC)O[C@@H]1CO -4.95
COc1ccc(NN2C(C(O)c3ccc(F)cc3)C=CC3C(=O)N(C4CCCCC4)C(=O)C32)cc1 (stereo not given) -4.3
COCCOC(=O)N1C(=O)[C@@]2(c3cc(C#CCCO)ccc31)[C@H](c1ccc(O)cc1)N1[C@H](c3ccccc3)[C@H](c3ccccc3)OC(=O)[C@H]1[C@@H]2C(=O)NC[C@H](O)c1ccccc1 -2.51
CC(C)N1CC=CC23O[C@@H]4/C=C\CCCOC(=O)C4[C@H]2C(=O)N(C(C)CO)[C@@H]3C1=O (stereo not given in full) -4.1
O=C/C=C/c1ccc(-c2ccccc2)cc1 -1.34
C=CCC(OC(C)=O)[C@@H]1[C@@H](N(Cc2ccc(-c3ccccc3)cc2)C(=O)Cc2ccc(OC)cc2)c2cc(OCCCO)ccc2N1C(=O)Cc1ccc(OC)cc1 (stereo not given in full) -2.75
COc1ccc([Si](C)(C)[C@@H]2[C@@H](CC(=O)N(CCO)Cc3ccccc3)O[C@]3(C(=O)N(Cc4cccc(I)c4)c4ccccc43)[C@H]2C)cc1 -1.79
CCCCCN1CC=CC23O[C@@H]4/C=C\CCCOC(=O)C4[C@H]2C(=O)N(CCO)[C@@H]3C1=O (stereo not given in full) -3.77
COc1ccc([Si](C)(C)[C@H]2[C@H](CC(=O)N3CCC[C@H]3CO)O[C@@]3(C(=O)N(C)c4c(Br)cc(C)cc43)[C@@H]2C)cc1 -5.84
Cc1ccc(S[C@]2(C(=O)NC(C)C)CC(=O)N(Cc3ccccc3)[C@@H]2c2ccc(CO)cc2)cc1 -1.54
O=C1C2C=CC(C(O)C3CCCCC3)N(Nc3ccccc3F)C2C(=O)N1c1ccccc1 (stereo not given) 0.182
CO[C@H]1O[C@H](CO)[C@@H](OC(=O)CCc2ccccc2)[C@@H]2OC(=O)[C@@H](Cc3ccc4ccccc4c3)C/C=C/C[C@H](Cc3ccc4ccccc4c3)C(=O)O[C@@H]12 -4.15
C[C@H]1C2[C@H](Cc3ccccc3)NC(=O)[C@]23C(=O)N[C@@H](Cc2ccccc2)C(=O)N2CCC[C@H]2C(=O)NC/C=C/CC/C=C/C3[C@@H]2O[C@]12C (stereo not given in full) -7.13
COC(=O)C(CC#Cc1ccc2c(c1)[C@]1(C(=O)N2)[C@H](C(=O)N2CCN(c3ncccn3)CC2)[C@H]2C(=O)O[C@H](c3ccccc3)[C@H](c3ccccc3)N2[C@@H]1c1ccc(O)cc1)C(=O)OC -2.37
CO[C@H]1O[C@H](CO)[C@@H](OC(=O)Nc2cccc(F)c2)[C@H](OC(=O)c2cc3ccccc3[nH]2)[C@H]1OC(=O)c1cc2ccccc2[nH]1 -0.266
COC(=O)C1=CC(c2ccc(CO)cc2)=CC(C2CC2)N(Cc2cc3c(cc2Br)OCO3)C=C1C(=O)OC (stereo not given) -5.19
C=CCOC(=O)[C@@H]1[C@H]2C(=O)O[C@H](c3ccccc3)[C@H](c3ccccc3)N2[C@H](c2ccc(OCCOC(=O)[C@H]3C[C@H]4C(=O)N[C@@H](CCCCN(C)C)C(=O)N4[C@H]3c3cccc(OCCO)c3)cc2)[C@@]12C(=O)Nc1ccccc12 -1.64
C=C[C@@H](CO)NS(=O)(=O)c1ccc(Br)cc1 0.553
COC(=O)[C@@]1(Cc2ccc(F)cc2)[C@H]2c3cc(C(=O)N4CCCC4)n(CCSCCO)c3C[C@H]2CN1C(=O)c1ccccc1 -4.82
O=C1C2C=CC(C(O)C3CC=CCC3)N(Nc3ccc([N+](=O)[O-])cc3)C2C(=O)N1c1ccccc1 (stereo not given) -3.86

Reference: PubChem BioAssay
